Screening data: PubChem, Sanford-Burnham Center for Chemical Genomics
KKLEB tox: cytotoxicity in KKLEB CF airway cells, primary screen, cytotoxicity control for CF NF-kB inhibitor project, cell-based, uHTS, fluorescence assay plates | KKLEB CF airway cells viability, ATPlite luminescence, overnight; hits give low values; cells stimulated with P. aeruginosa culture filtrate | activity change (cytotoxicity), % at 5 µM | 360,000 tested, 0.36% active | AID 602141, 2011;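 active means corrected activity change at or below -50% at 5 µM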
TWEAK Fn14 block: inhibitors of TWEAK-Fn14 signaling, primary screen, luciferase reporter cells, uHTS | 360,000 tested, 2% active | inhibition, % at 10 µM | TWEAK-stimulated Fn14 reporter cells, luciferase luminescence, 8 h; in the data active means inhibition above about 50%
Peg3 promoter: Peg3 promoter-driven luciferase inhibitors, primary screen, cell-based, HeLa, luciferase luminescence. HeLa PEG-Prom luciferase reporter, overnight. inhibition, % at 20 µM. 360,000 tested, 1.7% active;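 active means inhibition of at least 50% at 20 µM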
CF NFkB inh: inhibitors of PAF-induced NF-kB signaling, primary screen, cell-based, GFP fluorescence, uHTS; KKLEB NF-kB-GFP reporter, GFP fluorescence overnight; inhibition, % at 5 µM; 360,000 tested, 0.86% active; AID 588850, 2011;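 active means at least 50% inhibition at 5 µM, scaled per plate between neutral and stimulator controls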;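 further: PAF is a Pseudomonas aeruginosa culture filtrate used as stimulus; plate controls were PAF-stimulated DMSO wells for no effect and unstimulated DMSO wells for full effect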
TROY signal inh: inhibitors of TROY-driven NF-kB signaling, primary screen, Q293 LMP1-TROYcd cells, NF-kB luciferase, uHTS. inhibition, % at 10 µM. 360,000 tested, 0.98% active. Q293 LMP1-TROYcd NF-kB luciferase reporter, 4 h;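 active means compounds whose plate-normalised and pattern-corrected inhibition of the luciferase reporter signal at the single screening dose is 50% or more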
HIF-2a inh: HIF-2a reporter inhibitors, primary screen, luminescence, 786-0 RCC cells | inhibition, % at 18.8 µM | 786-0 RCC cells HIF-2a reporter, luciferase luminescence, overnight | 360,000 tested, 0.72% active;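 active means inhibition of the luminescence signal of 40% or more relative to plate controls, in a single-dose primary screen at 18.75 µM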
* hit, by the source's call. Rows were chosen to be rich in hits. Some 4% of all compounds tested hit in one or more screens of this group.

For CC/C(=N/N=C(/CC)c1ccc(O)cc1)c1ccc(O)cc1 the results were KKLEB tox -4, TWEAK Fn14 block -12, Peg3 promoter 8, CF NFkB inh -9, TROY signal inh 17 and HIF-2a inh 0.
`Cc1cccc(N2CCN(S(=O)(=O)c3ccc4c(c3)CCCN4C(=O)C3CCC3)CC2C)c1` (centres undefined) gave KKLEB tox 16, TWEAK Fn14 block -7, Peg3 promoter 26, CF NFkB inh -6, TROY signal inh 13 and HIF-2a inh -3.
O=c1cc(-c2ccccc2)[nH]n1-c1ccc([N+](=O)[O-])cc1 was read as KKLEB tox -55*, TWEAK Fn14 block 1, Peg3 promoter -72, CF NFkB inh 59*, TROY signal inh 35 and HIF-2a inh -156.
Screening O=C(Nc1nccs1)c1cccc(N2C(=O)c3cccc4c([N+](=O)[O-])ccc(c34)C2=O)c1 returned KKLEB tox -5, TWEAK Fn14 block 85*, Peg3 promoter 110*, CF NFkB inh -1 and HIF-2a inh 9.
Nc1ccc(-c2nc3c(Cl)c(N)ccc3[nH]2)cc1 was read as KKLEB tox 5, TWEAK Fn14 block 61*, Peg3 promoter -171, CF NFkB inh -25, TROY signal inh -22 and HIF-2a inh 14.
`Cc1ccc(CN2CCC2(C)C(=O)NC(C)C)cc1` (centres undefined) gave KKLEB tox 1, TWEAK Fn14 block 7, Peg3 promoter 19, CF NFkB inh 6, TROY signal inh -3 and HIF-2a inh 12.
Screening Fc1ccc(CSc2nncn2NCc2ccccc2)cc1 returned KKLEB tox -4, TWEAK Fn14 block 77*, Peg3 promoter -1, CF NFkB inh -9, TROY signal inh 49 and HIF-2a inh 2.
`O=C(NCc1ccco1)c1cccc2c1C(=O)c1ccc(N3CCC(N4CCCCC4)CC3)cc1S2(=O)=O` gave KKLEB tox 9, TWEAK Fn14 block 6, Peg3 promoter -21, CF NFkB inh -7, TROY signal inh 0 and HIF-2a inh -7.
CSc1nccn1C(=O)c1ccccc1[N+](=O)[O-] was read as KKLEB tox 7, TWEAK Fn14 block 108*, Peg3 promoter 6, CF NFkB inh -23, TROY signal inh -9 and HIF-2a inh 13.
Screening CC(=NCc1ccco1)c1c(C)[nH]n(-c2nc3ccccc3s2)c1=O returned KKLEB tox -2, TWEAK Fn14 block 90*, Peg3 promoter -38, CF NFkB inh 8, TROY signal inh 84* and HIF-2a inh -33.
For CC(C)(C)S(=O)(=O)c1nc2ccccc2s1 the results were KKLEB tox -12, TWEAK Fn14 block 4, Peg3 promoter -5, CF NFkB inh -1, TROY signal inh -10 and HIF-2a inh 6.
CC[C@]12c3[nH]c4ccccc4c3CCN1C(=O)C(CC(=O)NCC13CC4CC(CC(C4)C1)C3)C[C@@H]2C(=O)N1CCN(C(=O)c2ccco2)CC1 (some centres undefined) was read as KKLEB tox 2, TWEAK Fn14 block 17, Peg3 promoter 27, CF NFkB inh 4, TROY signal inh 13 and HIF-2a inh 6.
`CC(=O)c1ccc(N/N=C(/C(N)=O)C2=NC(C)(C)Cc3ccccc32)cc1` gave KKLEB tox -16, TWEAK Fn14 block 44, Peg3 promoter 77*, CF NFkB inh 26, TROY signal inh 30 and HIF-2a inh 31.
`CC(C)c1ccc(-n2cccc2/C=C2/C(=N)N3C=CSC3=NC2=O)cc1` gave KKLEB tox -5, TWEAK Fn14 block 55*, Peg3 promoter 32, CF NFkB inh -9, TROY signal inh 42 and HIF-2a inh 19.
Screening Cc1ccc(S(=O)(=O)N(C)C)cc1NC(=S)NC12CC3CC(CC(C3)C1)C2 returned KKLEB tox -4, TWEAK Fn14 block -12, Peg3 promoter 28, CF NFkB inh 12, TROY signal inh 5 and HIF-2a inh 29.
Screening COc1ccc(CC(=O)Nc2nc(-c3ccc(F)c(F)c3)cs2)cc1 returned KKLEB tox 9, TWEAK Fn14 block 47, Peg3 promoter -9, CF NFkB inh -26, TROY signal inh 55* and HIF-2a inh -36.
`COc1ccc(Nc2ncnc3sc(-c4ccccc4)cc23)cc1OC` gave KKLEB tox -3, TWEAK Fn14 block 51*, Peg3 promoter -21, CF NFkB inh 6, TROY signal inh 1 and HIF-2a inh -17.
`C[C@@H]1CN([C@@H](C)CO)S(=O)(=O)c2ccc(Br)cc2O[C@H]1CN(C)C(=O)c1ccccc1` gave KKLEB tox 7, TWEAK Fn14 block 3, Peg3 promoter 4, CF NFkB inh -1, TROY signal inh -7 and HIF-2a inh 4.
For COCCCNC1=C(Cl)C(=O)c2ccccc2C1=O the results were KKLEB tox 18, TWEAK Fn14 block -6, Peg3 promoter -77, CF NFkB inh -33, TROY signal inh -18 and HIF-2a inh 84*.
Screening COCc1cccc(-c2csc(C(C)(O)c3cccc(F)c3)n2)c1 (centres undefined) returned KKLEB tox 3, TWEAK Fn14 block 15, Peg3 promoter -5, CF NFkB inh -29, TROY signal inh 14 and HIF-2a inh -8.
`Cc1ccc(NC(=O)C2CCCN2C(=O)c2cccs2)c(C)c1` (centres undefined) gave KKLEB tox 4, TWEAK Fn14 block 7, Peg3 promoter -10, CF NFkB inh -9, TROY signal inh -15 and HIF-2a inh 3.
Screening N#Cc1ccc(NC(=S)NC(=O)C2CCCCC2)cc1 returned KKLEB tox 7, TWEAK Fn14 block -7, Peg3 promoter -75, CF NFkB inh -5, TROY signal inh -23 and HIF-2a inh -49.
CC(=O)Nc1cccc(-c2csc(N)n2)c1 was read as KKLEB tox 3, TWEAK Fn14 block -4, Peg3 promoter 1, CF NFkB inh -20, TROY signal inh 15 and HIF-2a inh 5.
COc1ccc(CC(=O)NCc2ccccc2)cc1OC was read as KKLEB tox -7, TWEAK Fn14 block 3, Peg3 promoter 16, CF NFkB inh -3, TROY signal inh -15 and HIF-2a inh 19.
For CCCNC(=O)c1cn(CC)c2cc(N3CCN(C(=O)c4ccco4)CC3)c(F)cc2c1=O the results were KKLEB tox 26, TWEAK Fn14 block 5, Peg3 promoter 19, CF NFkB inh -21, TROY signal inh 25 and HIF-2a inh 10.
